# Results taken from PubChem BioAssay.
# Where “and” joins values, the source holds several entries; their conditions need not be identical. Equal entries are not always repeated. Records with an inconclusive call do not appear. Calls of active or inactive are those of the source.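 How the source made its calls, unless noted: active means normalized viability below 100% at a tested concentration; inactive means the rest.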
# Tests used:
# [1] = viability loss in pontine glioma line – cell-based, SU-DIPG-XVII, MIPE5.0, CellTiter-Glo, qHTS, dose response (AID 1347060; cut-off not given, nearly all actives have AC50 up to about 26 µM;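 on AC50: cells exposed to compound for 48 hours before viability readout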); conditions: CellTiter-Glo ATP luminescence
# [2] = viability loss in pontine glioma line – cell-based, SU-DIPG-XIII, MIPE4.0, CellTiter-Glo, qHTS, dose response (AID 1347061; cut-off not given, nearly all actives have AC50 up to about 37 µM;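 further: cells exposed to compound for 48 hours before readout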); conditions: CellTiter-Glo ATP luminescence
# [3] = viability loss in pontine glioma line – cell-based, JHH-DIPG-1, MIPE4.0, CellTiter-Glo, qHTS, dose response (AID 1347062; cut-off not given, nearly all actives have AC50 up to about 27 µM;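 on AC50: cells exposed to compound for two days before readout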); conditions: JHH-DIPG-1 viability, CellTiter-Glo ATP luminescence
# [4] = viability loss in pontine glioma line – cell-based, SU-DIPG-IV, MIPE4.0, CellTiter-Glo, qHTS, dose response (AID 1347063; cut-off not given, nearly all actives have AC50 up to about 30 µM;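 further: compound exposure lasted 48 hours before the viability readout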); conditions: CellTiter-Glo ATP luminescence
# [5] = viability loss in pontine glioma line – cell-based, SU-DIPG-XIII, MIPE5.0, CellTiter-Glo, qHTS, dose response (AID 1347064; cut-off not given, nearly all actives have AC50 up to about 23 µM;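 on AC50: cells exposed to compound for 48 hours before the viability read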); conditions: CellTiter-Glo ATP luminescence
# [6] = viability loss in pontine glioma line – cell-based, SU-DIPG-XXV, MIPE5.0, CellTiter-Glo, qHTS, dose response (AID 1347065; cut-off not given, nearly all actives have AC50 up to about 26 µM;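 further: cells exposed to compound for 48 hours before ATP readout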); conditions: CellTiter-Glo ATP luminescence
# [7] = growth inhibition of DIPG cells – cell-based, MIPE4.0 library, CellTiter-Glo luminescence, qHTS (AID 1347066; cut-off not given, nearly all actives have AC50 up to about 30 µM;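 further: cells exposed to compound for 48 hours before readout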); conditions: SU-DIPG-VI viability, CellTiter-Glo ATP luminescence
# [8] = JHH-DIPG-1 glioma cell viability, MIPE5.0 library, CellTiter-Glo luminescence, qHTS (AID 1347067; cut-off not given, nearly all actives have AC50 up to about 26 µM;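 further: cells exposed to compound for 48 hours before readout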); conditions: JHH-DIPG-1 glioma viability, CellTiter-Glo ATP luminescence
# [9] = growth inhibition of DIPG cells – cell-based, MIPE5.0 library, qHTS (AID 1347068; cut-off not given, nearly all actives have IC50 up to about 30 µM;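 on IC50: cells exposed to compound for 48 hours before viability readout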); conditions: SU-DIPG-XXV viability
# [10] = viability loss with induced miR-34 in A549 – imaging, A549 dox-inducible miR-34, nuclei and caspase counts, primary screen (AID 1347080;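 active means compounds whose cell count with miR-34 switched on is under 0.7 times the count with it off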); conditions: A549 miR-34 inducible, Hoechst nuclei count, 48 h
# [11] = compounds altering HSF1 focus formation in cells – imaging, Selleck Cancer Library (AID 1347162; in the data active means plate-normalised HSF1 focus index below about 0.46); conditions: human cells, HSF1 nuclear foci imaging, at 10 µM; SSMD: measured here: HSF1 foci SSMD mean; cell count: measured here: cell number; plate-normalised HSF1 focus index: stronger effect = lower value
# [12] = MELAS cybrid and Rieske KO viability enhancers – cell-based, MELAS cybrids, Rieske KO mouse fibroblasts, CellTiter-Glo, primary screen (AID 1508586;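 active means mean z-score across replicates of 1.96 or higher in either the MELAS or the Rieske mutant cell line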;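 further: z relative to plate mean and SD of compound and empty wells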); conditions: low glucose
# [13] = drug combination growth inhibition, ovarian cancer – cell-based, oncology-focused library, rucaparib conditional, profiling panel (AID 1508598); conditions: patient-derived ovarian cancer cells, CellTiter-Glo viability, 144 h, stronger effect = lower value
smiles,measurement,setting,value
CS(=O)(=O)c1cccc(CNc2nc(Nc3ccc4c(c3)CCC(=O)N4)ncc2C(F)(F)F)c1,AC50,[1],6.61 µM (active)
same,AC50,[2],18.7 µM (active)
same,AC50,[3],16.6 µM (active)
same,AC50,[4],18.7 µM (active)
same,AC50,[5],8.33 µM (active)
same,AC50,[6],4.68 µM (active)
same,AC50,[7],16.6 µM (active)
same,AC50,[8],2.35 µM (active)
same,IC50,[9],8.33 µM (active)
same,fold change,"[10]; stronger effect = lower value, cell number ratio, induced over uninduced",0.913 (inactive) and 0.835 (inactive)
same,fold change,[10]; measured here: relative caspase fold change +Dox/-Dox,0.606 and 1.43
same,cell count,"[10]; measured here: total cells with miR-34 induction, stronger effect = lower value",1320 and 1930
same,cell count,[10]; measured here: total cells without miR-34 induction,1440 and 2320
same,SSMD,[11],-1.44
same,cell count,[11],7540
same,plate-normalised HSF1 focus index,[11],0.911 (inactive)
same,z-score,"[12]; MELAS cybrid survival, CellTiter-Glo 48 h, stronger effect = higher value",-0.299 (inactive)
same,z-score,"[12]; Rieske KO mouse fibroblast survival, CellTiter-Glo 72 h",-0.256
same,viability,"[13]; at 0.000305 µM, OCI-C5x cells, with rucaparib 10 µM, 100% = cells with rucaparib alone",98.4% (active)
same,viability,"[13]; at 0.000305 µM, OCI-C5x cells, without rucaparib",109% (inactive)
same,viability,"[13]; at 0.000305 µM, OCI-P5x cells, with rucaparib 20 µM, 100% = cells with rucaparib alone",88.7% (active)
same,viability,"[13]; at 0.000305 µM, OCI-P5x cells, without rucaparib",101% (inactive)
same,viability,"[13]; at 0.00122 µM, OCI-C5x cells, with rucaparib 10 µM, 100% = cells with rucaparib alone",108% (inactive)
same,viability,"[13]; at 0.00122 µM, OCI-C5x cells, without rucaparib",114% (inactive)
same,viability,"[13]; at 0.00122 µM, OCI-P5x cells, with rucaparib 20 µM, 100% = cells with rucaparib alone",84.8% (active)
same,viability,"[13]; at 0.00122 µM, OCI-P5x cells, without rucaparib",106% (inactive)
same,viability,"[13]; at 0.00488 µM, OCI-C5x cells, with rucaparib 10 µM, 100% = cells with rucaparib alone",113% (inactive)
same,viability,"[13]; at 0.00488 µM, OCI-C5x cells, without rucaparib",112% (inactive)
same,viability,"[13]; at 0.00488 µM, OCI-P5x cells, with rucaparib 20 µM, 100% = cells with rucaparib alone",93.9% (active)
same,viability,"[13]; at 0.00488 µM, OCI-P5x cells, without rucaparib",109% (inactive)
same,viability,"[13]; at 0.0195 µM, OCI-C5x cells, with rucaparib 10 µM, 100% = cells with rucaparib alone",104% (inactive)
same,viability,"[13]; at 0.0195 µM, OCI-C5x cells, without rucaparib",109% (inactive)
same,viability,"[13]; at 0.0195 µM, OCI-P5x cells, with rucaparib 20 µM, 100% = cells with rucaparib alone",91.7% (active)
same,viability,"[13]; at 0.0195 µM, OCI-P5x cells, without rucaparib",108% (inactive)
same,viability,"[13]; at 0.0781 µM, OCI-C5x cells, with rucaparib 10 µM, 100% = cells with rucaparib alone",102% (inactive)
same,viability,"[13]; at 0.0781 µM, OCI-C5x cells, without rucaparib",109% (inactive)
same,viability,"[13]; at 0.0781 µM, OCI-P5x cells, with rucaparib 20 µM, 100% = cells with rucaparib alone",88% (active)
same,viability,"[13]; at 0.0781 µM, OCI-P5x cells, without rucaparib",112% (inactive)
same,viability,"[13]; at 0.313 µM, OCI-C5x cells, with rucaparib 10 µM, 100% = cells with rucaparib alone",108% (inactive)
same,viability,"[13]; at 0.313 µM, OCI-C5x cells, without rucaparib",116% (inactive)
same,viability,"[13]; at 0.313 µM, OCI-P5x cells, with rucaparib 20 µM, 100% = cells with rucaparib alone",93.7% (active)
same,viability,"[13]; at 0.313 µM, OCI-P5x cells, without rucaparib",115% (inactive)
same,viability,"[13]; at 1.25 µM, OCI-C5x cells, with rucaparib 10 µM, 100% = cells with rucaparib alone",113% (inactive)
same,viability,"[13]; at 1.25 µM, OCI-C5x cells, without rucaparib",116% (inactive)
same,viability,"[13]; at 1.25 µM, OCI-P5x cells, with rucaparib 20 µM, 100% = cells with rucaparib alone",75.9% (active)
same,viability,"[13]; at 1.25 µM, OCI-P5x cells, without rucaparib",107% (inactive)
same,viability,"[13]; at 5 µM, OCI-C5x cells, with rucaparib 10 µM, 100% = cells with rucaparib alone",56.8% (active)
same,viability,"[13]; at 5 µM, OCI-C5x cells, without rucaparib",59.8% (active)
same,viability,"[13]; at 5 µM, OCI-P5x cells, with rucaparib 20 µM, 100% = cells with rucaparib alone",44.7% (active)
same,viability,"[13]; at 5 µM, OCI-P5x cells, without rucaparib",74.7% (active)
O=C(Nc1ccccc1Br)N[C@@H]1CCN(c2ccc(C(F)(F)F)cn2)C1,outcome,[1],inactive
same,outcome,[2],inactive
same,outcome,[3],inactive
same,outcome,[4],inactive
same,outcome,[5],inactive
same,outcome,[6],inactive
same,outcome,[7],inactive
same,outcome,[8],inactive
same,outcome,[9],inactive
C=C1C(=O)[C@@]23C(CC[C@@H]1[C@H]2O)[C@@]12CO[C@]3(O)[C@@H](O)[C@@H]1C(C)(C)CC[C@@H]2O (some centres not stated),AC50,[1],9.34 µM (active)
same,AC50,[2],7.43 µM (active)
same,AC50,[3],4.18 µM (active)
same,AC50,[4],2.35 µM (active)
same,AC50,[5],6.61 µM (active)
same,AC50,[6],8.33 µM (active)
same,AC50,[7],3.72 µM (active)
same,AC50,[8],5.9 µM (active)
same,IC50,[9],9.34 µM (active)
CC1(C)SCCN(S(=O)(=O)c2ccc(OCC#CCO)cc2)[C@H]1C(=O)NO,outcome,[1],inactive
same,outcome,[2],inactive
same,outcome,[3],inactive
same,outcome,[4],inactive
same,outcome,[5],inactive
same,outcome,[6],inactive
same,outcome,[7],inactive
same,outcome,[8],inactive
same,outcome,[9],inactive
